This note sets out measurements from PubChem BioAssay.

Each structure is given as a SMILES string. “And” between values parts separate entries of the source, which are not always exact repeats. Equal entries are not always repeated. The source made the active and inactive calls. No rule for the calls is given here.

A short description of this assay: inhibition of 3D7 malaria parasite growth – strain 3D7 (AID 2306).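 Also: 0% = DMSO wells and 100% = chloroquine plus artemisinin control wells.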 Particulars: P. falciparum 3D7 erythrocytic growth, LDH absorbance, 72 h; at 2 µM; stronger effect = higher value.
Consider `c1cc2nc(CCCCCc3nc4ccc(C5=N[C@@H]6CCCC[C@@H]6N5)cc4[nH]3)[nH]c2cc1C1=N[C@@H]2CCCC[C@@H]2N1`, for which the growth inhibition is 96% (active).

Turning to `Oc1ccc(-c2nc(-c3ccc4oc5ccc(-c6[nH]c(-c7ccc(O)cc7)nc6-c6ccccc6)cc5c4c3)c(-c3ccccc3)[nH]2)cc1`, the growth inhibition was 84% (active).

On to `CC(C)C[C@@H](C(=O)N[C@H](C(=O)Nc1nccs1)C(C)(C)C)[C@H](CCC(F)(F)F)N(O)C=O`, for which the growth inhibition was 97% (active).

Consider `COc1ccc(Nc2nc(NN=Cc3cc(Br)ccc3O)nc(Nc3ccc([N+](=O)[O-])cc3)n2)cc1`, for which the growth inhibition was 97% (active).

Consider `Oc1cccc(-c2nc(-c3ccccc3)c(-c3ccc4oc5ccc(-c6[nH]c(-c7cccc(O)c7)nc6-c6ccccc6)cc5c4c3)[nH]2)c1`, for which the growth inhibition is 91% (active).

For `COc1cc(-c2nc(-c3ccc4c(c3)CCC4=NO)c(-c3ccncc3)[nH]2)ccc1OCCN1CCN(C)CC1`, the growth inhibition was 99% (active).

In the case of `NC(N)=NN=Cc1c[nH]c2ccc(-c3ccccc3)cc12`, the growth inhibition is 84% (active).

Consider `Oc1cccc(-c2nc(-c3cccc(I)c3)c(-c3ccc(-c4nc(-c5cccc(O)c5)[nH]c4-c4cccc(I)c4)cc3)[nH]2)c1`, for which the growth inhibition is 96% (active).

`C[C@@H]([C@@H](CCCc1ccc(Cl)cc1)C(=O)N[C@H](C(=O)Nc1cccnc1)C(C)(C)C)N(O)C=O`: the growth inhibition is 100% (active).

On to `CCOc1cc(C=NNc2nc(C)cc(-n3nc(C)cc3C)n2)ccc1O`, for which the growth inhibition was 93% (active).

As to `Oc1ccc2ccccc2c1C=NNc1nc(Nc2ccccc2)nc(N2CCOCC2)n1`, the growth inhibition was 100% (active).

With `COc1cc(C=NNc2ccnc3cc(Cl)ccc23)ccc1O`, the growth inhibition is 101% (active).

On to `CCC[C@@H]([C@@H](CC1CCCCC1)C(=O)N[C@H](C(=O)Nc1ccccn1)[C@H](C)CC)N(O)C=O`, for which the growth inhibition is 96% (active).

In the case of `CN(C)C[C@H](O)[C@@H](c1ccccc1)c1ccc(Cl)cc1`, the growth inhibition was 99% (active).

In the case of `CCCC[C@@H](C(=O)NCc1ccccc1C(F)(F)F)N1C(=O)CCC1C(=O)Nc1ccc([N+](=O)[O-])cc1` (stereo not given in full), the growth inhibition is 94% (active).

As for `CC(=NO)C1=C(O)C(c2ccccc2)N(c2ccccc2)C1=O` (stereo not given), the growth inhibition was 99% (active).

As for `Oc1ccc2ccccc2c1C=NNc1nc(Nc2ccccc2)nc(Nc2ccccc2)n1`, the growth inhibition is 99% (active).

On to `CO[C@H](C)[C@H](NC(=O)[C@H](CC(C)C)[C@H](CCC(F)(F)F)N(O)C=O)C(=O)Nc1nccs1`, for which the growth inhibition is 99% (active).

In the case of `COc1ccc2nc(C)cc(NN=Cc3cc(C)ccc3O)c2c1`, the growth inhibition is 100% (active).

Consider `Cc1[nH]c2ccccc2c1C=NNc1nc(Nc2ccccc2)nc(Nc2ccccc2)n1`, for which the growth inhibition is 87% (active).

As for `CCC[C@@H]([C@@H](CC(C)C)C(=O)N[C@@H](CCCN=C(N)NS(C)(=O)=O)C(=O)Nc1nccs1)N(O)C=O`, the growth inhibition is 95% (active).

As to `Oc1cccc(-c2nc3ccc(C4=N[C@H]5CCCC[C@H]5N4)cc3[nH]2)c1`, the growth inhibition is 98% (active).

`Oc1ccc(C=NNC(=S)Nc2cccc3ccccc23)c(O)c1`: the growth inhibition is 89% (active).

With `CCC[C@@H]([C@@H](CC1CCCCC1)C(=O)N[C@H](C(=O)Nc1nccc(N)n1)C(C)(C)C)N(O)C=O`, the growth inhibition is 96% (active).

Take `COc1cc(-c2nc(-c3ccc4c(c3)CCC4=NO)c(-c3ccncc3)[nH]2)ccc1OCCN1CCCCC1`: the growth inhibition was 101% (active).

Regarding `O=C(Nc1cccc(-c2nn3ccccc3c2-c2ccnc(Nc3ccc(-c4cc[nH]n4)cc3)n2)c1)c1c(F)cccc1F`, the growth inhibition is 98% (active).

As to `ON=C1CCc2cc(-c3nc(-c4cccc(OCCNCc5ccc(F)cc5)c4)[nH]c3-c3ccncc3)ccc21`, the growth inhibition is 89% (active).

Consider `N=C(N)c1ccc(C=Cc2ccc(C(=N)N)cc2O)cc1`, for which the growth inhibition was 92% (active).

Consider `COc1ccc2ncc(F)c(CCN3C[C@H](CNCc4nc5c(cc4Cl)OCC(=O)N5)[C@H](O)C3)c2n1`, for which the growth inhibition was 93% (active) and 90% (active).

As for `O=C(/C=C/c1ccc(Cl)c(Cl)c1)NCCCCCN1CC[C@H](c2c[nH]c3ccccc23)[C@@H](O)C1`, the growth inhibition is 99% (active).

Turning to `COc1ccc(Nc2nc(NN=Cc3cc(Cl)ccc3O)nc(Nc3ccccc3)n2)cc1`, the growth inhibition is 100% (active).

Regarding `CC[C@H](C)[C@H](NC(=O)[C@H](CC1CCCCC1)[C@H](CC)N(O)C=O)C(=O)Nc1ccccn1`, the growth inhibition is 96% (active).

Take `CN(C)c1nc(NN=Cc2cc(Cl)ccc2O)nc(Nc2ccc(F)cc2)n1`: the growth inhibition is 94% (active).

On to `CCC[C@@H]([C@@H](CC(C)C)C(=O)N[C@@H](CCCCNC(=O)OCc1ccccc1)C(=O)Nc1ncccn1)N(O)C=O`, for which the growth inhibition was 100% (active).

As for `COc1ccc(Nc2nc(NN=Cc3cc(Br)c(O)cc3O)nc(Nc3ccc([N+](=O)[O-])cc3)n2)cc1`, the growth inhibition was 97% (active).

On to `COc1ccc2nccc([C@@H](O)CN3CC[C@H](NCc4nc5c(cc4Cl)SCC(=O)N5)[C@H](F)C3)c2c1`, for which the growth inhibition is 94% (active) and 99% (active).

For the compound `O=[N+]([O-])c1ccc(C=NO)nc1`, the growth inhibition is 80% (active).

As for `CC[C@@H]([C@@H](CC(C)C)C(=O)N[C@@H](CCCCNC(=O)OCc1ccccc1)C(=O)Nc1ccccn1)N(O)C=O`, the growth inhibition was 98% (active).

As to `Nc1c2c(nc3ccccc13)C(=Cc1ccc(O)cc1)CCC2`, the growth inhibition is 99% (active).

Consider `Cc1[nH]c2c(c(=O)c1Cl)-c1ccc(Oc3cccc(C(F)(F)F)c3)cc1C2=O`, for which the growth inhibition is 98% (active).
